Source: PubChem (National Center for Advancing Translational Sciences (NCATS))
Luciferase inh = inhibitors of firefly (Photinus pyralis) luciferase | purified P. pyralis luciferase, luminescence, biochemical | Potency, µM (top dose mostly 115 µM), usual class: inhibitors | actives 2.5% (n = 76,000); also: nearly all actives have a fitted effect of over 65% in size
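Biochemical qHTS: compound (6-point titration) added to 10uM D-luciferin plus 10uM ATP in Tris acetate pH 7.5 buffer with Mg, Tween-20 and BSA, then purified enzyme at 10nM; light output imaged.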
HEK293 tox = kills HEK 293 cells | Potency, µM (top dose mostly 115 µM), for the others: at the highest dose activity change, negative = cytotoxicity, usual class: inhibitors | actives 6.6% (n = 94,000) | HEK 293 viability, ATP luminescence (CellTiter-Glo), 48-72 h; also: nearly all actives have a fitted effect of over 60% in size
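Luminescence from cellular ATP, measured with CellTiter-Glo, indicates HEK 293 viability. Cells plated at 250 cells/well are treated with compound for 48 or 72 hr at 37 degree Celsius before reagent addition.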
hNpr1 antagonist = blocks ANP-stimulated signaling of human Npr1 receptor. P16066. HEK293 hNpr1 GloSensor cGMP, ANP-stimulated luminescence. Potency, µM (series often up to 46.3 µM), for the others: top-dose activity change, negative = inhibition, most hits filed as inhibitors. actives 1.6% (n = 76,000). AID 1347048; calls by dose curve; also: nearly all actives have a fitted effect of over 60% in size
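HEK293 cells stably expressing human Npr1 and cGMP GloSensor pGS-40F, loaded 2 h with 2% GloSensor reagent, given compound 30 min at room temperature. Luminescence read before and 20 min after 0.1 nM hNppA.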
GPT2 inh = inhibitors of human GPT2 alanine aminotransferase; Q8TD30; Recombinant GPT2, coupled pyruvate oxidase/HRP Amplex Red fluorescence; Potency, µM (series often up to 57.7 µM), inactives show at the highest dose activity change, negative = inhibition, hits mostly inhibitors; actives 0.25% (n = 100,000); AID 1671188; also: nearly all actives have a fitted effect of over 60% in size
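Inhibition is scored from Amplex Red fluorescence generated when pyruvate oxidase and HRP act on pyruvate released by GPT2. Reactions contain 10ng/uL enzyme, 250uM a-KG and 2mM L-alanine and run 30 min at room temperature.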
3T3 cytotox = kills NIH 3T3 cells; Potency, µM (highest dose often 96.7 µM), for inactives: top-dose activity change, negative = cytotoxicity, usual class: inhibitors; NIH 3T3 viability, CellTiter-Glo ATP luminescence, 48-72 h; AID 1345082; actives 4.3% (n = 94,000); also: nearly all actives have a fitted effect of over 55% in size
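Cytotoxicity was measured by CellTiter-Glo ATP luminescence after 48 or 72 h compound exposure at 37 °C. Mouse NIH 3T3 fibroblasts were seeded at 400 cells/well and dosed by 23 nL pin transfer.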
* = called active by the depositor; [ ] = another dose, or the depositor's remark. Compounds with a hit are over-represented: about 10% of the library has one in this group of screens. Unless noted, calls follow the shape of the dose curve; as a rule, active = well fitted curve in the direction sought with a large enough effect; inconclusive = small, poorly fitted or top-dose-only effect, or another doubt; inactive = no such curve, though single readings can be large; an effect the other way counts as inactive or inconclusive. % is scaled to controls: 0 for no effect and ±100 for the full control effect; potency is read from the fitted curve at half-maximal effect.

`COc1ccc(-c2cc([C@H]3CN4CC[C@H]3C[C@@H]4CNC(=O)c3cccs3)n(C)n2)cc1OC` gave Luciferase inh inactive, HEK293 tox inconclusive, hNpr1 antagonist -3%, GPT2 inh inactive and 3T3 cytotox inconclusive.
For Cn1nc(C2CCCCC2)cc1[C@H]1CN2CC[C@H]1C[C@@H]2CNC(=O)c1cccs1 the results were Luciferase inh inactive, HEK293 tox 100µM*, hNpr1 antagonist -2%[70.6 µM], GPT2 inh -10%[88.5 µM] and 3T3 cytotox inconclusive.
Screening COCC(=O)NC[C@H]1C[C@@H]2CCN1C[C@@H]2c1cc(-c2ccc3ccccc3c2)nn1C returned Luciferase inh inconclusive, HEK293 tox 50µM*, hNpr1 antagonist -1%[70.6 µM], GPT2 inh -4%[88.5 µM] and 3T3 cytotox 35µM*.
COc1ccc(C(=O)NC[C@H]2C[C@@H]3CCN2C[C@@H]3c2cc(-c3ccc4ccccc4c3)nn2C)cc1 was read as Luciferase inh inactive, HEK293 tox 18µM*, hNpr1 antagonist 1%, GPT2 inh 1% and 3T3 cytotox inconclusive.
`Cc1ccccc1CC(=O)N1CCC2(CC1)c1nccn1-c1ccccc1CN2C` gave Luciferase inh inactive, HEK293 tox 1%, hNpr1 antagonist -3%, GPT2 inh -5% and 3T3 cytotox -18%.
For CC1=C2C[C@H]3[C@@H](CC=C4C[C@@H](O)CC[C@@]43C)[C@@H]2CC[C@]12O[C@@H]1C[C@H](C)CN[C@H]1[C@H]2C the results were GPT2 inh inactive.
For O=S(=O)(NC[C@H]1C[C@@H]2CCN1C[C@@H]2CN1CCc2ccccc21)c1ccc(Cl)cc1 the results were Luciferase inh inactive, HEK293 tox 20µM*, hNpr1 antagonist 4%, GPT2 inh inconclusive and 3T3 cytotox 28µM*.
O=S(=O)(NC[C@H]1C[C@@H]2CCN1C[C@@H]2CN1CCc2ccccc2C1)c1ccc(Cl)cc1 was read as Luciferase inh inactive, HEK293 tox 22µM*, hNpr1 antagonist 4%, GPT2 inh 1% and 3T3 cytotox 22µM*.
`Cn1nc(-c2ccc3ccccc3c2)cc1[C@H]1CN2CC[C@H]1C[C@@H]2CNC(=O)c1cccs1` gave Luciferase inh inconclusive, HEK293 tox 20µM*, hNpr1 antagonist -4%, GPT2 inh 2% and 3T3 cytotox 25µM*.
`C=C[C@H]1CN2CC[C@H]1C[C@@H]2CNS(=O)(=O)c1ccccc1` gave Luciferase inh inactive, HEK293 tox 5%[172 µM], hNpr1 antagonist 1%[70.6 µM], GPT2 inh inactive and 3T3 cytotox 4%[174 µM].
CN1CCC(NCC2(CO)C[C@@H](O)[C@@H](O)C2)CC1 (some centres not stated) was read as Luciferase inh inactive, HEK293 tox 0%[172 µM], hNpr1 antagonist 1%[70.6 µM], GPT2 inh -6%[88.5 µM] and 3T3 cytotox inactive.
Screening CS(=O)(=O)NC[C@H]1C[C@@H]2CCN1C[C@@H]2CN1CCc2ccccc2C1 returned Luciferase inh inactive, HEK293 tox -21%[172 µM], hNpr1 antagonist 8%[70.6 µM], GPT2 inh 2%[88.5 µM] and 3T3 cytotox -22%[174 µM].
For CN(C)c1ccc(C(=O)NC[C@H]2C[C@@H]3CCN2C[C@@H]3c2cc(C3CCCCC3)nn2C)cc1 the results were Luciferase inh inactive, HEK293 tox inconclusive, hNpr1 antagonist 2%, GPT2 inh inactive and 3T3 cytotox inconclusive.
For CCNC(=O)NC[C@H]1C[C@@H]2CCN1C[C@@H]2c1cc(C2CCCCC2)nn1C the results were Luciferase inh inactive, HEK293 tox inconclusive, hNpr1 antagonist -3%[70.6 µM], GPT2 inh -2%[88.5 µM] and 3T3 cytotox inconclusive.
For c1cnc2nc(C3CCNCC3)[nH]c2c1 the results were Luciferase inh inactive, HEK293 tox inconclusive, hNpr1 antagonist -1%[70.6 µM], GPT2 inh 1%[88.5 µM] and 3T3 cytotox -15%[174 µM].
COc1ccc(-c2cc([C@H]3CN4CC[C@H]3C[C@@H]4CNC(=O)c3ccc(N(C)C)cc3)n(C)n2)cc1 was read as Luciferase inh inactive, HEK293 tox 22µM*, hNpr1 antagonist 1%, GPT2 inh inactive and 3T3 cytotox inconclusive.
